This is an account of results in PubChem BioAssay (NCATS).

Records with an inconclusive call do not appear. A number with no mark means an inactive call. Calls come from the whole dose curve; as a rule, active = well fitted curve in the direction sought with a large enough effect; inconclusive = small, poorly fitted or top-dose-only effect, or another doubt; inactive = no such curve, though single readings can be large or run the other way.
% is set by controls: 0 for no effect and ±100 for the full control effect.

Sequence of Metallo-beta-lactamase type 2 (Klebsiella pneumoniae) (C7C422 whole entry, looked up): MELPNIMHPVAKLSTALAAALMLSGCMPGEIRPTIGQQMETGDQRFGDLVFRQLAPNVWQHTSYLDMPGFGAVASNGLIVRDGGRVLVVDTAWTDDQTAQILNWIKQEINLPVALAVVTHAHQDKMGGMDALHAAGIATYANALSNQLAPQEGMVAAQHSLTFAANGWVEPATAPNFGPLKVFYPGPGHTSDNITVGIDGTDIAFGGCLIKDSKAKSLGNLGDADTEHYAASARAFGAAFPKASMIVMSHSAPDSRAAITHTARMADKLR

For the experiment, the target named is Metallo-beta-lactamase type 2 (Klebsiella pneumoniae) (UniProt C7C422). Briefly: qHTS to identify inhibitors of the New Delhi Metallo-beta-lactamase (NDM): assay validation screen against the NCATS LOPAC Collection (AID 1794843).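 Note: nitrocefin turnover by NDM-1 measured as 485 nm absorbance at plateau.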 The conditions noted are these: NDM-1 enzyme, nitrocefin hydrolysis, absorbance 485 nm; series mostly up to 38.4 µM; activity change, negative = inhibition: at the top concentration. From the text:
Assay Submitter (PI): James Inglese Ph.D., Patricia Dranchak Ph.D., Mahesh Aitha Ph.D.
Assay Development and Screening Technology Laboratory (ADST)
National Center for Advancing Translational Sciences (NCATS), Rockville, MD
National Institute of Health (NIH), Bethesda, Maryland
The metallo-beta-lactamases (MBL) are a main antibiotic resistance mechanism evolved by bacteria. There is an urgent clinical need for MBL inhibitors to mitigate this growing threat. To support a machine-based learning study, qHTS has been used to experimentally test inhibitors identified by prediction tools.
PROTOCOL TABLE (as described by Inglese et al., 2007)
SEQUENCE No. (e.g., 1, 2, 3, etc.); […] (e.g., enzyme, Incubation, Reagent, etc.); VALUE; DESCRIPTION
1; NDM-1; 4 uL of 3 nM enzyme in 50 mM HEPES (pH 7.0), 1 uM Zn2SO4, 0.01% Tween20; Use BioRaptr to dispense into Aurora black, clear bottom low base 1536-well plates
2; Compounds; 23 nL; Use Pin Tool (Wako) to transfer DMSO control and library compounds in DMSO
4; Reagent; 2 uL of 50 uM nitrocefin
6; Detector; Absorbance at 485 nm (bandwidth = 5 nm, 25 flashes/well) on Tecan Infinity
NOTES (numbers refer to sequence above)
1; Column 1 of each plate received assay buffer without enzyme and columns 2-48 received enzyme for a final assay concentration of 2 nM.
2; Control plate contained DMSO in columns 1, 2, 3, and 4.
3; Compound interaction with enzyme.
5; Substrate interaction with enzyme, plateau phase of kinetics.
6; Default reader settings were applied for absorbance read at 485 nm, bandwidth = 5 nm, 25 flashes/well.
Inglese J, Shamu CE, Guy RK. 2007. Reporting data from high-throughput screening of small-molecule libraries. Nat Chem Biol. doi:10.1038/nchembio0807-438
Yasgar A, Shinn P, Jadhav A, Auld D, Michael S, Zheng W, Austin CP, Inglese J, Simeonov A. 2008. Compound Management for Quantitative High-Throughput Screening. J Lab Autom 13:79 - 89. doi:10.1016/j.jala.2007.12.004
For the molecule `Cc1cccc(C#Cc2ccccc2)n1`, the “activity change, negative = inhibition” value was 11.1%.

Regarding `Nc1nc(OCc2ccccc2)c2[nH]cnc2n1`, the “activity change, negative = inhibition” value is -3.76%.

`Clc1ccc2c(N3CCN(CCCN4CCN(c5ccnc6cc(Cl)ccc56)CC4)CC3)ccnc2c1`: the “activity change, negative = inhibition” value is -3.38%.

For `CC(=O)N1CCN(c2ccc(OC[C@H]3CO[C@](Cn4ccnc4)(c4ccc(Cl)cc4Cl)O3)cc2)CC1`, the “activity change, negative = inhibition” value was -17.7%.

As to `CN(C)CCCC1(c2ccc(F)cc2)OCc2cc(C#N)ccc21` (centres undefined), the “activity change, negative = inhibition” value was 4.42%.

For the molecule `O=C(CCc1ccc(O)cc1)c1c(O)cc(O)cc1O`, the “activity change, negative = inhibition” value was -6.86%.

Consider `c1cnc2cc3c(cc2n1)C1CNCC3C1`, for which the “activity change, negative = inhibition” value was -11.1%.

Turning to `O=c1ccc2ccc(O)c(O)c2o1`, the “activity change, negative = inhibition” value is 3.76%.

Consider `NCCCCNCCCN`, for which the “activity change, negative = inhibition” value was 8.03%.

For `COc1ccccc1N1CCN(CCN(C(=O)C2CCCCC2)c2ccccn2)CC1`, the “activity change, negative = inhibition” value is -0.794%.

Take `C[C@H](Cc1ccc(O)c(O)c1)[C@@H](C)Cc1ccc(O)c(O)c1`: the “activity change, negative = inhibition” value was -5.2%.

On to `CC(C)c1ccc2c(c1)c(SC(C)(C)C)c(CC(C)(C)C(=O)O)n2Cc1ccc(Cl)cc1`, for which the “activity change, negative = inhibition” value was -9.45%.

As to `NC(=NCc1ccccc1)NC(=O)c1nc(Cl)c(N)nc1N`, the “activity change, negative = inhibition” value was -13.3%.

On to `CC(=O)NC[C@H]1CN(c2ccc(N3CCOCC3)c(F)c2)C(=O)O1`, for which the “activity change, negative = inhibition” value is 6.65%.

Take `O=Nc1c(-c2c(O)[nH]c3cc(Br)ccc23)[nH]c2ccccc12`: the “activity change, negative = inhibition” value is -2.57%.

`O=C1c2ccccc2-c2n[nH]c3cccc1c23`: the “activity change, negative = inhibition” value was -1.09%.

As to `Cc1cc(O)c2c(c1)C(=O)c1cc(O)cc(O)c1C2=O`, the “activity change, negative = inhibition” value was 1.44%.

`O=C(c1ccccc1)c1ccc2n1CCC2C(=O)O` (centres undefined): the “activity change, negative = inhibition” value was -6.1%.

Regarding `O=C1c2c(O)cc(O)cc2OC(c2ccc(O)c(O)c2)C1O` (centres undefined), the “activity change, negative = inhibition” value is -2.21%.

For the molecule `CC1(C)NC(=O)N(c2ccc([N+](=O)[O-])c(C(F)(F)F)c2)C1=O`, the “activity change, negative = inhibition” value is -0.626%.

As for `Cc1cc(Cl)ccc1OCCCC(=O)NO`, the “activity change, negative = inhibition” value was 0.544%.

Turning to `O=C1NC(=O)C(c2ccccc2[N+](=O)[O-])=C1Nc1ccc(O)c(Cl)c1`, the “activity change, negative = inhibition” value is 140%.

Consider `O=c1cc(N2CCOCC2)oc2c(-c3ccccc3)cccc12`, for which the “activity change, negative = inhibition” value was -2.89%.

Turning to `Cc1cccc(-c2[nH]ncc2-c2ccc3ncccc3n2)n1`, the “activity change, negative = inhibition” value was 4.98%.

As to `Nc1nc(N)c(N=O)c(OCC2CCCCC2)n1`, the “activity change, negative = inhibition” value was 0.94%.

As for `CCOC(=O)C1=C(O)C(=O)N(Cc2ccccc2)C1`, the “activity change, negative = inhibition” value was -1.9%.

Take `O=C(O)c1cccnc1Nc1cccc(C(F)(F)F)c1`: the “activity change, negative = inhibition” value is -0.241%.

As to `CCOC(=O)C(C)Oc1cccc2c(=O)n(CC(=O)Nc3ccc4c(c3)OCCO4)ccc12` (centres undefined), the “activity change, negative = inhibition” value was 2.52%.

With `O=c1c(O)c(-c2cc(O)c(O)c(O)c2)oc2cc(O)cc(O)c12`, the “activity change, negative = inhibition” value is 11.3%.

Regarding `CNC[C@H](O)c1ccc(O)c(O)c1`, the “activity change, negative = inhibition” value is -14%.

As for `C[C@@H](N)C1CCC(C(=O)Nc2ccncc2)CC1` (some centres undefined), the “activity change, negative = inhibition” value was 1.92%.

On to `COc1cc2c(cc1OC)C1CC(=O)C(CC(C)C)CN1CC2` (centres undefined), for which the “activity change, negative = inhibition” value is -2.31%.

For the molecule `CN(C)C(=O)[C@H](O)[C@H](Cc1ccccc1)NC(=O)c1cc2cc(Cl)ccc2[nH]1`, the “activity change, negative = inhibition” value was -5.8%.

As to `Oc1ccc2ccccc2c1SSc1c(O)ccc2ccccc12`, the “activity change, negative = inhibition” value is -8.33%.

Turning to `C[C@@H](c1ncncc1F)[C@](O)(Cn1cncn1)c1ccc(F)cc1F`, the “activity change, negative = inhibition” value was -2.84%.

For the molecule `O=c1c(O)c(-c2ccc(O)cc2O)oc2cc(O)cc(O)c12`, the “activity change, negative = inhibition” value was -19%.

Regarding `Oc1ccc(-c2nc(-c3ccc(F)cc3)c(-c3ccncc3)[nH]2)cc1`, the “activity change, negative = inhibition” value was 6.21%.

With `CC1(C)C(=O)N(CCN2CCC(C(=O)c3ccc(F)cc3)CC2)c2ccccc21`, the “activity change, negative = inhibition” value was 2.4%.

For the molecule `CCN(CC)CCOc1ccc(Nc2ncc3cc(-c4c(Cl)cccc4Cl)c(=O)n(C)c3n2)cc1`, the “activity change, negative = inhibition” value was -5.39%.
